Sampled rows, rich in hits. Any-hit rate of the full collection: about 8%.
Gal4-VP16 FLuc: inhibits Gal4-VP16 luciferase reporter, ROR gamma counter-screen. Drosophila S2 Gal4-VP16 UAS-luciferase, luminescence, 20 h. Potency, µM (highest dose often 53.6 µM), for inactives: at the highest dose activity, negative = inhibition, actives largely listed as inhibitors. 310,000 compounds, 3.5% hits;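 also: Gal4-VP16 expression switched on by copper sulfate through the metallothionein promoter; potency is read from the fitted curve at half-maximal effect; nearly all actives have a fitted effect of over 50% in size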
RORg inh: inhibitors of mouse ROR gamma transcriptional activity; P51450; Drosophila S2 Gal4-RORgamma UAS-luciferase reporter, 20 h; Potency, µM (doses to about 53.6 µM), for the others: at the top dose activity change, negative = inhibition, actives largely listed as inhibitors; 310,000 compounds, 5.4% hits; also: potency is read from the fitted curve at half-maximal effect; nearly all actives have a fitted effect of over 60% in size
Target sequence (P51450 whole entry, looked up, the tested form may be a part): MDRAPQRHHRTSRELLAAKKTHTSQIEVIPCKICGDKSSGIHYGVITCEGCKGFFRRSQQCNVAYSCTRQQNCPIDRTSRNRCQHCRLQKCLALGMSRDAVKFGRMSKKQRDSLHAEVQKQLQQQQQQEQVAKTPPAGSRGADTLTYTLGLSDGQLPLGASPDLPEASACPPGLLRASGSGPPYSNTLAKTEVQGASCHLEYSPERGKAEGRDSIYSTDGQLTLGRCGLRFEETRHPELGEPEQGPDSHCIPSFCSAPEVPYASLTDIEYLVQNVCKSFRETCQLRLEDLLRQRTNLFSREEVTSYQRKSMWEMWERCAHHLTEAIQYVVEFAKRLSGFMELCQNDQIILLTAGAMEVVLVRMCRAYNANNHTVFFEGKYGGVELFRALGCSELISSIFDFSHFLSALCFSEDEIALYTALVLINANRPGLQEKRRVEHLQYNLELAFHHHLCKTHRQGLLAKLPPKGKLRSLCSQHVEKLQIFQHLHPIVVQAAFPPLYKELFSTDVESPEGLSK
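Luminescence from a UAS-regulated Photinus luciferase reporter in stably transfected Drosophila Schneider cells is measured; decreased signal marks ROR gamma inhibition. Fusion expression is induced by 700 uM copper sulfate for 20 hr.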
TSHR antagonist: blocks TSH signaling through the human TSH receptor | P16473 | TSHR-expressing cells, TSH-stimulated cAMP HTRF, 2 h; hits give low values | activity change, negative = inhibition, % at 11.5 µM | 330,000 compounds, 0.2% hits | AID 504810;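 active = activity change below a set negative limit, meaning inhibition stronger than a set level, cut at about -70% in these data; inconclusive = activity change between two set negative limits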
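TSHR-expressing cells were treated with compounds, then stimulated with TSH at EC80 (4nM final) for 2 hours at 37 deg C. Cellular cAMP was measured by HTRF competition between lysate cAMP and cAMP-d2 for a cryptate-labelled anti-cAMP antibody.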
ELG1 DNA repair: inhibitors of ELG1-dependent DNA repair in HEK293T cells; Potency, µM (highest dose often 46.1 µM), inactives show at the highest dose activity change, negative = inhibition, hits mostly inhibitors; AID 504467; HEK293T ELG1-luciferase reporter, luminescence, 16 h; DNA damage induced by 5-fluorouridine; 330,000 compounds, 2.3% hits; also: potency is read from the fitted curve at half-maximal effect; nearly all actives have a fitted effect of over 55% in size
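Reporter activity after DNA damage by 5-fluorouridine is monitored. Compound-treated cells incubate 16 hr at 37 °C, then ONE-Glo is added for 30 min before luminescence reading.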
FBPA coupling cs: counter-screen for Giardia aldolase inhibitors: coupling enzyme system; coupling enzyme system counterscreen, AmpLite Red fluorescence; activity change, negative = inhibition, % at 58.2 µM, hits read low; 290,000 compounds, 0.67% hits; in the data active = activity change below about -30%
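Compounds tested against the coupling enzymes alone at 57.5 uM final; readout was AmpLite Red fluorescence (525/598 nm) after 20 min at RT.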
* hit, by the source's call; ? = inconclusive; . = not tested or not shown; [ ] = dose if it differs, or a comment. Unless noted, calls follow the shape of the dose curve; as a rule, active = well fitted curve in the direction sought with a large enough effect; inconclusive = small, poorly fitted or top-dose-only effect, or another doubt; inactive = no such curve, though single readings can be large; an effect the other way counts as inactive or inconclusive. % is scaled to controls: 0 for no effect and ±100 for the full control effect.

SMILES	Gal4-VP16 FLuc	RORg inh	TSHR antagonist	ELG1 DNA repair	FBPA coupling cs
CCOC(=O)c1cccc(OCC(O)CNCCOc2ccccc2F)c1 (stereo unspecified)	-2.8%	-7.7%	-105.7*	5.3%	2.5
CN(CC(=O)Nc1ccccc1Cl)C(=O)Cn1cnc2ccccc2c1=O	.	.	-1.8	15.0%	.
C=C1C(=O)OC2C[C@@]3(C)CCCC(C)C3=CC12 (stereo partly specified)	?	10µM*	.	.	3.3
COc1ccc(OC)c(S(=O)(=O)Nc2ccc(O)c3ccccc23)c1	3.6%[0.365 µM]	10µM*	21.8	10.3µM*	-58.1*
Cc1ccc(N=C2C(=S)N(c3ccc(C)cc3)C(=N)N2/N=C/c2ccc(Cl)cc2)cc1	3.16µM*	2.51µM*	6.0	?	-2.4
O=C(c1ccncc1)N1CCC[C@@]2(CCN(c3ccncc3)C2)C1	-6.2%	5.8%	.	.	2.5
CC1CCCN(C(=O)CSc2nnc3n(C4CCCC4)c(=O)c4ccccc4n23)C1 (stereo unspecified)	-3.9%	-14.4%	5.4	9.2µM*	2.1
COCCNC(=S)N/N=C(\C)c1ccc(C)c([N+](=O)[O-])c1	3.98µM*	3.55µM*	3.2	-12.0%	-1.0
COCCNC(=O)/C(C#N)=C/c1cccc(/C=C(\C#N)C(=O)NCCOC)c1	11.2µM*	12.6µM*	-10.9	20.6µM*	1.0
CC1CCCC(NC(=O)C2N(CCCN3CCCC3)C(=O)C3C(C(=O)Nc4cccc(Cl)c4)C4C=CC32O4)C1C (stereo unspecified)	-5.7%	-35.2%	3.0	10.8%	2.2
Cc1ccc2cccc(NC(=O)C(F)(F)F)c2n1	-5.4%	?	-5.3	-18.6%	-25.2
O=C(CSc1ncc(-c2ccc(F)cc2)n1Cc1ccco1)Nc1ccc2c(c1)OCO2	17.6%	19.5%	.	.	2.7
CNC1=CN(O)C(c2ccccc2)=c2cc(Cl)ccc2=N1	-5.6%	22.1%	.	.	1.7
COc1ccccc1N1CCN(C(=O)c2oc3ccccc3c2C)CC1	-0.1%	7.9%	7.7	2.7%	-13.1
Cc1ccc(C(C)(C)C)cc1S(=O)(=O)Nc1cccc(C(=O)N2CCN(c3ccccn3)CC2)c1	.	.	-8.3	?	.
NCCCC[C@H](NC(=O)CNC(=O)[C@@H]1CCCN1C(=O)[C@H](Cc1ccc(O)cc1)NC(=O)CN)C(=O)N[C@@H](Cc1ccccc1)C(=O)O	-2.7%	6.5%	.	.	3.5
Cc1c(S(=O)(=O)N2CCN(c3ccc(F)cc3)CC2)c(=O)n(C)c(=O)n1C	6.2%	-0.5%	0.7	0.0%	.
Nc1nccc(-c2nn(-c3ccc(Cl)cc3)ccc2=O)n1	0.9%	-1.2%	-1.8	-11.3%	1.8
Cc1ccc(NC(=O)C2CCN(S(C)(=O)=O)CC2)cc1Cl	-0.5%	-15.3%[1.91 µM]	-7.1	?	0.0
COCCCN(C(=O)CSCc1c(C)noc1C)c1c(N)n(Cc2ccccc2)c(=O)[nH]c1=O	.	.	-5.2	22.9%	.
COc1ccc(CNc2nc(NCc3ccc(OC)cc3)c3ncn(C4CCCCC4)c3n2)cc1	-2.8%	?	.	.	-2.4
COC(=O)C1=C(C(=O)OC)[C@@H]2N(C)c3ccccc3[C@@]23C[C@@H](C(=O)OC)N(S(=O)(=O)c2ccc(C#N)cc2)C3=N1	.	.	.	.	0.5
Cc1sc(NC(=O)c2ccco2)c(C(c2cccnc2)N2CCN(CCO)CC2)c1C (stereo unspecified)	-7.5%	3.8%	1.3	-2.1%	3.4
COc1ccc(C2CC(c3ccc(OC)cc3)n3nc(NC(=O)c4ccco4)nc3N2)cc1 (stereo unspecified)	15.8µM*	6.31µM*	12.0	-10.4%	10.3
COc1ccc(C2CC(c3ccccc3)Nc3nc(NC(=O)c4ccco4)nn32)cc1 (stereo unspecified)	7.08µM*	6.31µM*	-4.5	-0.8%	4.4
SMILES	Gal4-VP16 FLuc	RORg inh	TSHR antagonist	ELG1 DNA repair	FBPA coupling cs
CCOc1ccc(OCCN2C(=O)c3ccccc3C2=O)cc1	?	-24.6%	-0.1	8.2µM*	.
C=C1CCC2[C@](C)(CO)C(O)CC[C@]2(C)C1C/C=C1/C(=O)OCC1O (stereo partly specified)	-13.5%	12.6µM*	.	.	4.3
Cc1ccc(N(CC(=O)NCC2CCCO2)C(=O)CCC(=O)Nc2cc(C)on2)cc1 (stereo unspecified)	1.2%	3.9%	-0.2	15.6%	-0.9
CC1CCc2nc3ccccc3c(C(=O)OCC(=O)N3CCc4ccccc43)c2C1 (stereo unspecified)	9.6%	7.1%	29.1	18.4µM*	-11.6
O=C1CC(NS(=O)(=O)c2cccnc2)CN1c1cccc(F)c1 (stereo unspecified)	.	.	3.5	0.0%	.
C#CCCCCCCCCCCCC(=O)CC(O)COC(C)=O (stereo unspecified)	-1.5%	0.3%	.	.	-1.5
COc1cc(OC)c(N(C)S(=O)(=O)c2cccc(C(=O)Nc3nccs3)c2)cc1Cl	.	.	-11.9	23.1µM*	.
O=[N+]([O-])c1ccc(O)c(/C=N/NC2=NS(=O)(=O)c3ccccc32)c1	1.26µM*	1.26µM*	11.9	?	14.0
O=C(Nc1ncc(Cc2cccc(Cl)c2)s1)c1cccs1	15.8µM*	7.08µM*	-15.1	?	.
Nc1ccccc1S(=O)(=O)Nc1cccc2cccnc12	2.24µM*	1.58µM*	.	.	-47.9*
CCOC(=O)c1oc2ccc(/C=N/O)c(Cl)c2c1C	3.16µM*	0.562µM*	15.7	?	1.0
COc1ccc(-c2sc3ccc(OC)cc3c2-c2ccc(O)cc2)cc1	.	.	76.2	23.1µM*	.
C/C(=N\NC(N)=S)C1(C)CC2(CC(C)(C)OC2=O)C(=O)O1 (stereo unspecified)	2.6%	-8.6%	-4.0	0.2%	3.7
COc1ccccc1C/C(N)=N/OC(=O)c1cccc([N+](=O)[O-])c1	-24.4%	10µM*	0.9	0.0%	2.1
Cc1nnc(N/N=C/c2ccccc2O)n1N	?	1.26µM*	13.1	-19.5%	-31.0*
COc1ccc(-n2nc(C#N)c(Cl)cc2=O)cc1	12.6µM*	10µM*	-45.1	?	1.4
COc1ccccc1NC(=O)Nc1nc(CC(=O)N2CCN(c3ccccc3)CC2)cs1	.	.	-11.0	?	.
CCOC(=O)c1c(NC(=O)CN2C(=O)NC(C)(c3ccc(Cl)cc3)C2=O)sc(C(=O)NC)c1C (stereo unspecified)	-23.0%	39.1%	-35.6	18.4µM*	3.3
Cc1cnc(C(=O)OC(C)C(=O)Nc2cccc3ccccc23)cn1 (stereo unspecified)	.	.	16.1	25.9%	.
CCOc1ccc(N/C=C/C(=O)c2ccccc2)c([N+](=O)[O-])c1	7.08µM*	7.08µM*	16.1	?	-0.6
CC1CN(C2=N/C(=C/c3ccc4c(c3)OCO4)C(=O)N2)CC(C)O1 (stereo unspecified)	-8.3%	2.2%	-7.0	20.6µM*	-1.7
CCOC(=O)c1ccc(NC(=S)Nc2cccc(N)n2)cc1	-1.8%	4.7%	-4.4	?	-29.9
COc1cccc(C(=O)N2CCC(CCC(=O)Nc3cccc(C)c3)CC2)c1	-0.4%	-19.6%	-38.1	2.1%	-2.5
CCCCNC(=S)Nc1ccc(F)cc1	?	12.6µM*	2.2	?	3.7
COc1ccc2c(c1)CCC1=C2NC(=S)NC1c1ccc(N(C)C)cc1 (stereo unspecified)	3.55µM*	2.82µM*	-4.1	8.4%	1.4
